# TIM10 inh = growth inhibitors of isogenic TIM10 control yeast, primary screen, counter-screen for tim10-1 yeast inhibitor project, luminescence, uHTS | S. cerevisiae TIM10 strain growth, BacTiter-Glo luminescence, 24 h | 1.4% of 330,000 active | inhibition, % at 10 µM;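 active = inhibition of 40% or more at the single tested concentration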;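 also: wild-type TIM10 isogenic control strain grown at permissive 25 °C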
# PfHsp90 set2 = growth inhibition of PfHsp90-expressing yeast, primary screen, antimalarial PfHsp90 inhibitor project, S. cerevisiae, BacTiter-Glo luminescence, single point, set 2 | BacTiter-Glo ATP, 48 h; yeast lacking PDR1 and PDR3 efflux regulators | inhibition, % at 9.4 µM | 0.32% of 310,000 active;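 active = every replicate shows inhibition above about 80%, whatever the replicate mean, limit read from the data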;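 also: 0% = DMSO neutral controls and 100% = 20 µM radicicol positive controls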
# SKKanGAS inh = S. pyogenes SKKanGAS growth inhibitors in kanamycin, primary screen, streptokinase expression inhibitor project, SKKanGAS strain, BacTiter-Glo luminescence. 6 h. inhibition, % at 7.5 µM. 1.3% of 300,000 active;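 active = mean replicate score, as percent of positive control median, at least 50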;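 also: strain carries kanamycin resistance gene driven by streptokinase promoter and grows in 40 µg/ml kanamycin; loss of luminescence reflects streptokinase promoter inhibition or plain growth inhibition; 0% = median of DMSO wells and 100% = positive control at its reference dose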
# EBI2 block = EBI2 receptor antagonists, beta-arrestin recruitment, primary screen, cell-based, luminescence, 7a,25-OHC stimulation, uHTS. G-protein coupled receptor 183 (Homo sapiens), P32249. 7a,25-OHC stimulated. inhibition, % at 5 µM. 0.81% of 360,000 active. AID 651636, 2012; in the data active = inhibition above about 38%;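 also: enzyme fragment complementation signal reports receptor beta-arrestin coupling in cells; 0% = agonist plus DMSO wells and 100% = wells without agonist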
# Target sequence (P32249 whole entry, looked up, the tested form may be a part): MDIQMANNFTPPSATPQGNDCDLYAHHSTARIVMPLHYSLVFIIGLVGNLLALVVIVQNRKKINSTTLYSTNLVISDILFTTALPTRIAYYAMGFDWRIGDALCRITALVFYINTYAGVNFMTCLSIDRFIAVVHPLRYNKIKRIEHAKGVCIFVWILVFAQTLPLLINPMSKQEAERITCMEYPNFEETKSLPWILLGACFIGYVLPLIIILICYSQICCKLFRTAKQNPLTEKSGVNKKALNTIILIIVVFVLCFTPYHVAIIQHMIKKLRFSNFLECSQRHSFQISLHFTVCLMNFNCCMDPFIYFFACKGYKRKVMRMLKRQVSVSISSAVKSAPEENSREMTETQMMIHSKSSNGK
# tim10-1 inh = growth inhibitors of tim10-1 mutant yeast, primary screen, luminescence, uHTS | S. cerevisiae tim10-1 ts strain growth, BacTiter-Glo, 24 h | inhibition, % at 20 µM | 2.2% of 330,000 active;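 active = inhibition of at least 40%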;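 also: mutant grown at 25 °C; 0% = DMSO wells with yeast and 100% = wells holding no yeast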
# tim23-1 inh = growth inhibitors of tim23-1 mutant yeast, primary screen, luminescence, uHTS | AID 463212, 2010 | inhibition, % at 20 µM | S. cerevisiae tim23-1 growth, BacTiter-Glo luminescence, 24 h | 1.3% of 330,000 active;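 active = growth inhibition of the mutant yeast at or above 50%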;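 also: temperature-sensitive mutant grown at 25 °C; plate controls were DMSO-treated mutant yeast for no effect and medium wells lacking yeast for full effect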
# tim10 confirm = growth inhibitors of wild-type TIM10 yeast, confirmation, counter-screen for tim10-1 synthetic lethality project, single concentration, luminescence, S. cerevisiae; shares compounds with TIM10 inh; S. cerevisiae tim10 strain growth, BacTiter-Glo luminescence, 24 h; inhibition, % at 10 µM; 63% of 4,600 active; AID 463215, 2010;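 active = inhibition of yeast growth at or above a set limit in either of two replicates at 10 µM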;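 also: this counterscreen used the strain with wild-type TIM10; 0% = yeast with DMSO and 100% = medium wells lacking yeast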
# tim23-1 conf = tim23-1 mutant yeast growth inhibitors, confirmation, luminescence, single concentration; AID 463218, 2010; inhibition, % at 20 µM; S. cerevisiae tim23-1 growth, BacTiter-Glo luminescence, 24 h; shares compounds with tim23-1 inh; 83% of 4,400 active;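 active = inhibition above about 39% in either of two replicate wells at 20 µM, limit read from the data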;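 also: temperature-sensitive tim23-1 mutant grown at 25 °C; 0% = DMSO wells with yeast and 100% = medium wells without yeast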
# An asterisk follows results filed as active; . = no result given; + = active, no number. In the library only some 4.7% were active in any assay of this set; here they are far more common.
SMILES,TIM10 inh,PfHsp90 set2,SKKanGAS inh,EBI2 block,tim10-1 inh,tim23-1 inh,tim10 confirm,tim23-1 conf
CCN1C(=O)[C@H]2[C@H]3CN=C(SCc4ccc(C)cc4)N3[C@@](C)(C(=O)OC)[C@H]2C1=O,-1,10,.,-5,19,37,.,.
OC(c1ccccc1)c1nc(-c2ccccc2)cs1 (configuration not stated),.,.,.,7,.,.,.,.
CC1CCN(C2CC(=O)N(c3ccccc3)C2=O)CC1 (configuration not stated),6,15,-17,-7,27,28,.,.
CC1CC(=O)Nc2ccccc2N1C(=O)CSc1nnnn1C(C)C (configuration not stated),1,4,.,-3,5,12,.,.
COc1cc2sc3cc(NCc4ccc(C)o4)ccc3c(=O)c2cc1OC,14,.,.,9,20,58*,.,72*
Cc1ccc(Nc2nc(N)c([N+](=O)[O-])c(NCCO)n2)cc1C,7,7,-6,-9,1,-8,.,.
Cc1cc2sc3nc(=O)n(-c4ccccc4)c(=O)n3c2cc1C,23,-6,0,8,22,0,.,.
C=CCOc1cccc(C(=O)/C=C2/C(=O)Nc3ccccc32)c1,85*,-48,4,84*,21,76*,80*,-6
CCN(C[C@H]1N[C@@](Cc2ccccc2)(C(=O)OC)[C@H]2C(=O)N(C)C(=O)[C@@H]12)C(=O)NC(C)C,-6,3,.,-6,9,8,.,.
O=C1C(=Cc2cccs2)Oc2ccccc21,.,20,.,8,.,.,.,.
O=Cc1cn(-c2ccccc2)nc1-c1ccncc1,47*,.,-2,3,23,56*,38*,47*
COc1cc(C(=O)ON=C2C3CC4CC(C3)CC2C4)cc(OC)c1OC,82*,-24,-3,4,19,50*,84*,60*
O=C(c1cc([N+](=O)[O-])ccc1Cl)N1CCN(Cc2ccccc2)CC1,-12,-16,5,-9,-22,-7,.,.
COc1ccc(CCN(C)C(=O)c2cc(=O)c3ccccc3o2)cc1OC,12,5,-3,10,10,16,.,.
CN(Cc1ccccc1)C(=O)[C@@H]1CCCN1C(=O)[C@@H]1CCCN1C(=O)c1ccccc1,.,.,.,-15,.,.,.,.
O=C(/C=C/Sc1ccccc1)c1ccccc1,59*,-50,10,0,22,66*,65*,81*
CC(=NN=C(C)c1ccc(O)cc1)c1ccc(O)cc1,.,-5,.,9,.,.,.,.
O=C(/C=C/c1ccc(Cl)cc1)c1ccc([N+](=O)[O-])o1,34,.,-6,-22,-2,60*,.,10
Cc1ccc2nc(-c3ccc4c(c3)OCCO4)cn2c1,74*,-6,-9,2,34,51*,76*,52*
N#CC(C(=O)c1ccccc1Cl)=C1SCCCS1,42*,-11,-8,5,31,69*,40*,52*
CCc1ccc(-c2cc(C(=O)N3N=C(C(F)F)CC3(O)C(F)F)c3ccccc3n2)cc1 (configuration not stated),48*,111*,17,15,40,54*,26,29
N/C(CC1CC1(Cl)Cl)=N\OC(=O)c1ccccc1 (configuration not stated),52*,-6,15,-2,35,80*,66*,73*
N/C(Cc1cccs1)=N\OC(=O)COc1ccccc1Cl,22,23,13,5,36,20,.,.
O=C(N/N=C/C(Br)=C/c1ccccc1)c1cccs1,41*,26,-3,6,20,61*,28,76*
CC(=O)Nc1cccc(NC(=O)c2cc([N+](=O)[O-])ccc2N2CCCCC2)c1,16,6,.,15,11,15,.,.
SMILES,TIM10 inh,PfHsp90 set2,SKKanGAS inh,EBI2 block,tim10-1 inh,tim23-1 inh,tim10 confirm,tim23-1 conf
CC(C)Cc1cc(C(=O)N2N=C(C(F)F)CC2(O)C(F)F)c2ccccc2n1 (configuration not stated),4,.,-7,-10,22,18,.,.
CCN(CC)C(=O)c1cc([N+](=O)[O-])cc2c1-c1ccc([N+](=O)[O-])cc1C2=C(C#N)C#N,40*,-3,8,-1,37,51*,22,74*
Brc1ccc2ncnc(Nc3cccc4ccccc34)c2c1,41*,-43,2,7,28,73*,29,47*
COc1cccc(CN(C)C(=O)CN2C(=O)NC3(CCCc4ccccc43)C2=O)c1 (configuration not stated),-3,.,.,-1,-8,-10,.,.
CC(C)(C)NC(=O)C12CCC(C)(c3nc4ccccc4nc31)C2(C)C (configuration not stated),38,.,4,2,39,53*,.,37
COc1ccc(N=N/C(=C\O)C(=O)c2cccs2)cc1,55*,-12,2,2,37,76*,58*,65*
CCC(CC)c1nnc(NC(=O)C2=NNC(=O)CC2)s1,-10,2,-5,1,-7,13,.,.
Cc1cccc(C)c1NC(=O)/C(C#N)=C/c1ccsc1,44*,16,4,-16,39,62*,37*,57*
COc1ccc(C(=O)/C=C/C(=O)N(CC(=O)NC2CCCCC2)Cc2cccs2)c(O)c1,49*,94*,-12,25,18,62*,47*,36*
O=C(/C=N/O)NCc1ccncc1,8,4,3,2,6,17,.,.
Oc1ccccc1N=Nc1nc(-c2ccccc2)c(-c2ccccc2)[nH]1,56*,106*,114*,0,26,53*,57*,62*
CC(=O)c1c(OCC(=O)O)ccc2c(C)cc(=O)oc12,11,-22,-4,0,-2,21,.,.
Cc1cccc(OCC(=O)O/N=C(\N)Cc2ccc([N+](=O)[O-])cc2)c1,32,1,-2,-2,15,25,.,.
O=C(Nc1ccc(-c2cn3ccccc3n2)cc1)c1cccs1,42*,9,1,-9,-4,62*,26,71*
